# According to PubChem BioAssay (NCATS):
# Where “and” joins values, the source holds several entries; their conditions need not be identical. Equal entries are not always repeated. Records with an inconclusive call do not appear. Entries that show only a call come without a potency. Calls of active or inactive are those of the source. Unless noted, the call rests on the fitted dose curve; in most records, active means well fitted curve in the direction sought with a large enough effect; inconclusive means small, poorly fitted or top-dose-only effect, or another doubt; inactive means no such curve, though single readings can be large; an effect the other way counts as inactive or inconclusive.
# Assays:
# [1] = biological target: Cytochrome P450 1A2 (Homo sapiens) (UniProt P05177); test: p450-cyp1a2 (AID 410; calls by dose curve; further: potency means the concentration at half of the fitted maximal effect)
# Chain of Cytochrome P450 1A2 (Homo sapiens) (P05177 whole entry, looked up): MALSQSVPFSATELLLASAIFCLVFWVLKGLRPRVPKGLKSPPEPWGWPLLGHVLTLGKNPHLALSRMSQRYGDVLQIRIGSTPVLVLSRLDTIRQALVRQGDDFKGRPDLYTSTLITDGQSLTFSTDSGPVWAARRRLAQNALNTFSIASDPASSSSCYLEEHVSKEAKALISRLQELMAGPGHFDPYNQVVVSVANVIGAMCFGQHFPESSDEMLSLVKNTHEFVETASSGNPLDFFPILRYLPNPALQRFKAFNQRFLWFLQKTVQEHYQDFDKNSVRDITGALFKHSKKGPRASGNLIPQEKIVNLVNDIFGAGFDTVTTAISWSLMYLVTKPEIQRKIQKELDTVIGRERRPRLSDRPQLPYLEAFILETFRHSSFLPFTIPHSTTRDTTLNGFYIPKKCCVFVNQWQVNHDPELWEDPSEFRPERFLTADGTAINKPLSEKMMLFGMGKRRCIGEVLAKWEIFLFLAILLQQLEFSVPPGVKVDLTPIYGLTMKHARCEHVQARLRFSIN
# Summary of the method: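 20nM CYP1A2 with 100uM Luciferin-ME (at Km) in 100mM KPO4; compound preincubated 10 min, NADPH regeneration added, 60 min at room temperature. Luciferin quantified by luminescence after detection reagent; normalized to 57 uM furafylline.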
# [2] = NFAT Signaling Pathway (AID 444; active means well fitted curve in either direction with a large enough effect, not every such curve was filed as active;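 further: carbachol stimulus at about its EC50 of 1 µM final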); conditions: Jurkat NFAT-bla M1, carbachol, beta-lactamase ratio, 5 h; at 38 µM (top of the series)
# Summary of the method: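 Jurkat cells with NFAT-driven β-lactamase reporter and co-expressed M1 receptor, stimulated with carbachol (final 1 uM, ~EC50), compound titration, 5 h at 37 °C. CCF4 loaded 1 h at RT; 460/530 nm ratio gave %activity and AC50.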
# [3] = Stat Signaling Pathway (AID 446; active means well fitted curve in either direction with a large enough effect, not every such curve was filed as active;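 further: ME-180 cervical cancer cells given 40 pM IL-6 alongside compound; SIE-controlled beta-lactamase reporter measured as 460/530 nm FRET emission ratio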); conditions: ME-180 SIE beta-lactamase reporter, IL-6 stimulated, 5 h; at 38 µM (top of the series)
# Summary of the method: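 ME-180 SIE-bla cells; overnight plating; cpd + IL-6 40 pM, 5 h, 37 C; LiveBLAzer 2.5 h RT; 460/530 nm emission ratio. Normalized to 300 pM IL-6 and 125 nM JAK inhibitor controls.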
# [4] = biological target: Glucocorticoid receptor (Homo sapiens) (UniProt P04150); test: GR-GFP Redistribution (AID 450;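 active means compounds whose dose series gives a full or clear partial fitted curve of increased nuclear translocation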; further: potency means the concentration at half of the fitted maximal effect); conditions: U2OS GR-GFP nuclear translocation, laser cytometry, 2 h
# Chain of Glucocorticoid receptor (Homo sapiens) (P04150 whole entry, looked up, the tested form may be a part): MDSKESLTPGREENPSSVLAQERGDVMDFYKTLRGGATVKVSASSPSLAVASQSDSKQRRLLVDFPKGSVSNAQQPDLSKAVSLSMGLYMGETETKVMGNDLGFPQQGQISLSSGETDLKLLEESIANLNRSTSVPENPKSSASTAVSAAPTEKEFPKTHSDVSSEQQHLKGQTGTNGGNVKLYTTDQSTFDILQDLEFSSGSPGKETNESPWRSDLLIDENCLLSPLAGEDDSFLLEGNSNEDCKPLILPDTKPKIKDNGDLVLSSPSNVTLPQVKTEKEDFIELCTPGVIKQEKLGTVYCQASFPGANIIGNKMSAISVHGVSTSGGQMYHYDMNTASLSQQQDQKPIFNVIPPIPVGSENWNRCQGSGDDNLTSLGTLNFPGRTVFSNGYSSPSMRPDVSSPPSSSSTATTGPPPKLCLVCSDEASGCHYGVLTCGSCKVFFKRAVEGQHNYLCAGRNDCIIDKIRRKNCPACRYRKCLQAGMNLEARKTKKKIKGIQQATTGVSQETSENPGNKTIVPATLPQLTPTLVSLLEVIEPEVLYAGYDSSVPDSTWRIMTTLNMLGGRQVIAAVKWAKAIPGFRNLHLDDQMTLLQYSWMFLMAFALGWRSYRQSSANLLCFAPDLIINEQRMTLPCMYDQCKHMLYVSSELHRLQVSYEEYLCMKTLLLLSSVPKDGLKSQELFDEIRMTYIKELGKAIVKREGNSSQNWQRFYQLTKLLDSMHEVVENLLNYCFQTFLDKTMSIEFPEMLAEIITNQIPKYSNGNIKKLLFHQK
# [5] = biological target: Glucocorticoid receptor (Homo sapiens) (UniProt P04150); test: GR-EFC Redistribution (AID 451; calls by dose curve; further: potency means the concentration at half of the fitted maximal effect); conditions: CHO-K1 GR-EFC translocation, beta-gal luminescence, 2 h
# Summary of the method: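 CHO-K1 cells expressing nuclear EA and GR-ED fragments of b-gal; compounds titrated up to 46 uM final, 2 h at 37 C. GR nuclear translocation read as complemented b-gal luminescence after 1 h RT detection.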
# [6] = biological target: Mitogen-activated protein kinase 10 (Mus musculus) (UniProt Q61831); test: JNK3 AlphaScreen Assay (AID 530; active means well fitted curve in either direction with a large enough effect, not every such curve was filed as active;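 further: kinase came from lysate of stimulated human HepG2 cells; signal reports phosphorylation of biotinylated GST-cJun 1-79 at Ser73 with 10 µM ATP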)
# Summary of the method: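 Pre-activated (IL-1β/TNFα) JNK3 in HepG2 lysates phosphorylates biotin-GST-cJun(1-79), 10 uM ATP; anti-phospho-cJun(Ser73) AlphaScreen read at room temperature, pH 7.6 Tris buffer. Compounds pre-incubated 15 min as titrations.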
# [7] = biological target: Guanine nucleotide-binding protein G(i) subunit alpha-1 (Homo sapiens) (UniProt P63096); test: qHTS Assay for Inhibitors of RGS12 GoLoco Motif Activity (Green Fluorophore) (AID 879);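 further: negative values mean loss of peptide binding seen as reduced polarization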
# Chain of Guanine nucleotide-binding protein G(i) subunit alpha-1 (Homo sapiens) (P63096 whole entry, looked up): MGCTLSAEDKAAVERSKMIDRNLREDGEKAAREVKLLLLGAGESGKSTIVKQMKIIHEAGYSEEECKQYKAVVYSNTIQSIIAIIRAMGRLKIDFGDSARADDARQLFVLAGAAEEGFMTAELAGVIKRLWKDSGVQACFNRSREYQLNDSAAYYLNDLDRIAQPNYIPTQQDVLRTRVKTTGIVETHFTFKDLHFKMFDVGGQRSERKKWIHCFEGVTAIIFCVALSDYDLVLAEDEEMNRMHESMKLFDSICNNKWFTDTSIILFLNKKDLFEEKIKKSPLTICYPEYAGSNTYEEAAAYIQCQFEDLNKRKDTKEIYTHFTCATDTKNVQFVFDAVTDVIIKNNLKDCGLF
# Summary of the method: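 Fluorescence polarization assay: 50 nM Gαi1 with 10 nM FITC-labeled RGS12 GoLoco peptide in 10 mM Tris pH 7.5, 150 mM NaCl, 0.1 mM GDP, 0.05% NP40, 10 min at room temperature with compound.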
# [8] = biological target: Cytochrome P450 2C9 (Homo sapiens) (UniProt P11712); test: qHTS Assay for Inhibitors and Substrates of Cytochrome P450 2C9 (AID 883); further: potency means the concentration at half of the fitted maximal effect; nearly all actives have a fitted effect of over 60% in size
# Chain of Cytochrome P450 2C9 (Homo sapiens) (P11712 whole entry, looked up): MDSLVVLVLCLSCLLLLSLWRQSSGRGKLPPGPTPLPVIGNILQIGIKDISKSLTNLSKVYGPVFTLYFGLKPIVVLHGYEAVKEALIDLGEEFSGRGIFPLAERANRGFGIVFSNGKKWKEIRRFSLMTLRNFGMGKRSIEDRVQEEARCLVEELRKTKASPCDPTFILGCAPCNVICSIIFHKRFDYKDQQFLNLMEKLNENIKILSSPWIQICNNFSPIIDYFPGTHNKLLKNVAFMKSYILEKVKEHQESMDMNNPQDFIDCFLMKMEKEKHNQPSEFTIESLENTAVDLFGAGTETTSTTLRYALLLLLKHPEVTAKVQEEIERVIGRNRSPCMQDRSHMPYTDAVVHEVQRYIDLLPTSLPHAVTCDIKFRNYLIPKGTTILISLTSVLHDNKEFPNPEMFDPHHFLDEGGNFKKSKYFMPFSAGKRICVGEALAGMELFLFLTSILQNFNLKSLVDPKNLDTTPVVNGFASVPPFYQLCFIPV
# Summary of the method: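 Signal: luciferase luminescence reporting luciferin produced by CYP2C9. Conditions: 10nM enzyme, Luciferin-H 100uM at KM, 25mM KPO4, 37C, 60 min NADPH-driven reaction. Reference: 57uM sulphaphenazole as 100% inhibition.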
# [9] = biological target: Pyruvate kinase (Leishmania mexicana) (UniProt Q27686); test: qHTS Validation Assay for Inhibitors of Leishmania Mexicana Pyruvate Kinase (AID 945)
# Chain of Pyruvate kinase (Leishmania mexicana) (Q27686 2-499 E452W): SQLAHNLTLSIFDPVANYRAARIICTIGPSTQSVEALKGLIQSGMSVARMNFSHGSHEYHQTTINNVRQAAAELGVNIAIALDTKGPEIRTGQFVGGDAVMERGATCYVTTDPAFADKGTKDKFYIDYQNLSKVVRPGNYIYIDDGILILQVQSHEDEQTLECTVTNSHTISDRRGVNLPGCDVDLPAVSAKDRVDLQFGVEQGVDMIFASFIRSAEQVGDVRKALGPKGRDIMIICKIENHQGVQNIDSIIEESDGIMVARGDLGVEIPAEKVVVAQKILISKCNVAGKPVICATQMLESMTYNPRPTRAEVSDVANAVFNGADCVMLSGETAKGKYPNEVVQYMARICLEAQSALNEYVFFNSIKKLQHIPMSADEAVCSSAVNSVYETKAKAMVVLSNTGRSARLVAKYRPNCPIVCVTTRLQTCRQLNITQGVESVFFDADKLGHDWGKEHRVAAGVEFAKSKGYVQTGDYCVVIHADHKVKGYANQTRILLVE
# Summary of the method: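 An endpoint luciferase assay: 0.2 nM LmPYK E451W turns over 0.5 mM PEP with 0.1 mM ADP for 1 h at room temperature, pH 7.2, before PKLight addition. Values are normalized to DMSO-only wells.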
# [10] = biological target: Pyruvate kinase PKM (Homo sapiens) (UniProt P14618); test: qHTS Assay for Activators of Human Muscle Pyruvate Kinase (AID 954; active means well fitted curve in the direction sought with a large enough effect, not every such curve was filed as active)
# Chain of Pyruvate kinase PKM (Homo sapiens) (P14618 whole entry, looked up): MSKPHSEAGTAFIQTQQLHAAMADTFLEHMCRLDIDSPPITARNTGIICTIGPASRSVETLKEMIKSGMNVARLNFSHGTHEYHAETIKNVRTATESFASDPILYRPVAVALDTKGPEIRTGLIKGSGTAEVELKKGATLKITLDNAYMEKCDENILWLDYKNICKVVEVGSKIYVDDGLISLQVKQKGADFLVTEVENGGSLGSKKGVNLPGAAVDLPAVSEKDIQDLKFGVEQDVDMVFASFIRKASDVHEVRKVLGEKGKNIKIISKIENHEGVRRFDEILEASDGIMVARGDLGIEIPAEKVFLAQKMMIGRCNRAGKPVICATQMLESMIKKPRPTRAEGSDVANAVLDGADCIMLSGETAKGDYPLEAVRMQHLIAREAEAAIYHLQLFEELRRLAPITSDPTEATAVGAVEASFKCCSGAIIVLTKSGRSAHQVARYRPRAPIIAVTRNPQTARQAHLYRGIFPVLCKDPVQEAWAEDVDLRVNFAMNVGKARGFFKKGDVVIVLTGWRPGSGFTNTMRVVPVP
# Summary of the method: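 Luminescence from a luciferase ATP-detection/stop reagent reported PKM2 activity. Reactions contained 0.1 nM purified human enzyme, 0.5 mM PEP, 0.1 mM ADP and 7 mM MgCl2 at pH 7.2, run 1 h at RT.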
# [11] = biological target: Alpha-galactosidase A (Homo sapiens) (UniProt P06280); test: Counterscreen for Glucocerebrosidase Inhibitors: qHTS Assay for Human alpha-Galactosidase at pH 4.5 (AID 992)
# Chain of Alpha-galactosidase A (Homo sapiens) (P06280 whole entry, looked up): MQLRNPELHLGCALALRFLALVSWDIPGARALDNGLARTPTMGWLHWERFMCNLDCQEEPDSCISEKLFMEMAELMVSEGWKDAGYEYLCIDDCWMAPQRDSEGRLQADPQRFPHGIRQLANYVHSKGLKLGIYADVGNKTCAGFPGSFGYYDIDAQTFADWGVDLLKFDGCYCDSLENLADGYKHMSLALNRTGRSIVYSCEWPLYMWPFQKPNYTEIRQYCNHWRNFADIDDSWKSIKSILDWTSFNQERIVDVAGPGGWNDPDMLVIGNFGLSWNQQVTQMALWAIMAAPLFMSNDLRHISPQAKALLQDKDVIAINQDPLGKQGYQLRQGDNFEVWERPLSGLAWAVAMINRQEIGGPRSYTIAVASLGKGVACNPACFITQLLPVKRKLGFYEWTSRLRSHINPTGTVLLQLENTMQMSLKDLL
# Summary of the method: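 Enzyme at 2 nM final was combined with compound (0.7 nM to 77 uM) and 80 uM 4-methylumbelliferyl alpha-D-galactopyranoside in 50 mM citric acid, 0.005% Tween-20, pH 4.5. After 20 min at room temperature, fluorescence was read (Ex 365/Em 440 nm); AC50 came from Hill fits.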
# [12] = biological target: alpha-glucosidase (Oryza sativa, rice) (UniProt Q653V4); test: Counterscreen for Glucocerebrosidase Inhibitors: qHTS Assay for Rice alpha-Glucosidase at pH 5.0 (AID 997)
# Summary of the method: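 Rice alpha-glucosidase (4 nM final) with 400 uM 4-methylumbelliferyl-alpha-D-glucopyranoside in citrate buffer pH 5.0, 20 min at room temperature, stopped at pH 10; fluorescence 365/440 nm, compounds 0.7 nM–77 uM, AC50 from Hill fits.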
# [13] = Validation of Assay for Modulators of Lamin A Splicing (AID 1459; active means well fitted curve in the direction sought with a large enough effect in the signal ratio; the % refers to the signal ratio;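 further: cells exposed to compound for two days before reading; ratio rise marks activators and ratio drop marks inhibitors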)
# Summary of the method: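 S3 HeLa stably expressing lamin A-EGFP splicing minigene and DsRed2, 600 cells/well in Opti-MEM with 2% FBS, treated 48 h at 37C; laser-scanning cytometry gives GFP/RFP total intensity ratio; ancitabine positive control, 0.5% DMSO vehicle.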
# [14] = qHTS Assay for Lipid Storage Modulators (AID 1519; calls by dose curve); conditions: Drosophila S3 cells, BODIPY lipid droplet/cell ratio, laser cytometry, cells loaded with oleic acid
# Summary of the method: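 Cells seeded at 5,000 per well were treated with compounds over a concentration series and loaded with oleic acid (400 uM, as added). Lipid droplet fluorescence (488 nm excitation, 500-530 nm channel) was read by laser-scanning cytometry and normalized to 20 uM Triacsin C.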
# [15] = biological target: DNA repair nuclease/redox regulator APEX1 (Homo sapiens) (UniProt P27695); test: qHTS Validation Assay for Inhibitors of the Human Apurinic/apyrimidinic Endonuclease 1 (APE1) (AID 1705;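 further: TAMRA fluorescence gain over two minutes as APE1 cuts a quenched THF abasic duplex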)
# Chain of DNA repair nuclease/redox regulator APEX1 (Homo sapiens) (P27695 whole entry, looked up): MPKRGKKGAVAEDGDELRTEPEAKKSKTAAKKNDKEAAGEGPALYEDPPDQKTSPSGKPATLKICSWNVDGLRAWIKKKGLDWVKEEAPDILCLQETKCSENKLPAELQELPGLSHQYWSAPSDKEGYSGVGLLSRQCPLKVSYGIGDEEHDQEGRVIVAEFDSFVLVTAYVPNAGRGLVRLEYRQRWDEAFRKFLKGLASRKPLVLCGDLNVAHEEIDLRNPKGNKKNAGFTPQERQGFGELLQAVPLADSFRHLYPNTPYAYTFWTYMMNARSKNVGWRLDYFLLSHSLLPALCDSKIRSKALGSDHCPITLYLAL
# Summary of the method: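 Fluorogenic double-stranded THF abasic-site substrate (5'-TAMRA/3'-BHQ-2), 50 nM final. Enzyme preincubated with compound 15 min at room temperature, then substrate added. Kinetic fluorescence (ex 525/em 598 nm) read three times at 60 s intervals; activity taken as third-minus-first read difference.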
# [16] = Counterscreen for APE1 Inhibitors: Fluorescent Dye Displacement Validation Assay (AID 1707)
# Summary of the method: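 Thiazole Orange displacement from dsDNA: 250 nM ThO with 50 nM TAMRA-labelled abasic-site (tetrahydrofuran) duplex in 50 mM Tris-HCl pH7.5, 50mM NaCl, 2 mM MgCl2, 0.01% Tween-20. Loss of endpoint fluorescence (ex 480 nm, em 540 nm) flags DNA binders.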
# [17] = biological target: Endonuclease 4 (Escherichia coli (strain K12)) (UniProt P0A6C1); test: Counterscreen for APE1 Inhibitors: qHTS Validation Assay for Inhibitors of Endonuclease IV (AID 1708)
# Summary of the method: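 E. coli EndoIV at 2 nM final, preincubated 15 min at room temperature with compound, then 50 nM TAMRA/BHQ-2 THF abasic-site duplex added. Buffer: 50 mM Tris-HCl pH 7.5, 50 mM NaCl, 2 mM MgCl2, 1 mM DTT, 0.01% Tween-20. Kinetic fluorescence increase, third minus first read.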
compound,measurement,setting,value
O=C(OCCN1CCCCC1)c1c[nH]c2ccccc12,Potency,[1],12.6 µM (active) and 15.8 µM (active)
same,"activity change, negative = inhibition",[2],-11% (inactive)
same,"activity, negative = inhibition",[3],-6.33% (inactive)
same,Potency,[4],> 46 µM (inactive)
same,Potency,[5],> 46 µM (inactive)
same,Potency,[6],inactive
same,outcome,[7],inactive
same,Potency,[8],2 µM (active)
same,Potency,[9],inactive
same,outcome,[10],inactive
same,outcome,[11],inactive
same,outcome,[12],inactive
same,outcome,[13],inactive
same,"activity change, negative = inhibition",[14]; at 57.5 µM (top of the series),-1.63% (inactive)
same,max response,[14]; measured here: cell count channel max response,-19.5%
same,max response,[14]; measured here: lipid channel max response,-30.4%
same,Potency,[15],inactive
same,Potency,[16],inactive
same,Potency,[17],inactive
